This note sets out measurements from PubChem BioAssay (NCI).

This is part of a sample that, as a whole, favours compounds with a hit. Of some 83,000 tested, about 20% had one in any assay.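 Cell lines were cultured in 96-well plates, exposed to a single compound concentration, and assessed for percent growth 48 hours later.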 Values without a mark were called inactive. The source made the active and inactive calls. The calls were made as follows: active = growth percent below 10; inactive = the rest.

Some test systems named below: T-47D breast; BT-549 breast; MDA-MB-435 melanoma; SW-620 colon; MCF7 breast; HCT-116 colon; HCC-2998 colon; KM12 colon.
Common to all, as to assay: NCI-60 one-dose screen, 48 h (100 = growth as untreated, 0 = no growth, -100 = all killed)
Common to all, as to conditions: 10 µM unless noted

With `COc1ccc(Cl)cc1NC(=O)c1cc2c(n1C)-c1nc(NC(=O)C(C)(C)C)sc1CC2`, the growth with T-47D breast was 64.5%; in the experiment on BT-549 breast, 94.6%; in the experiment on MDA-MB-435 melanoma it was 102%; with SW-620 colon it was 107%; with MCF7 breast, 79.4%; in the experiment with HCT-116 colon it was 85.4%. Besides, the values for the growth in the experiment with HCC-2998 colon and with KM12 colon were 118% and 94.8%, respectively.

Turning to `COC(=O)c1ccc2c(c1)Oc1ccc(Cl)cc1-c1cc(C)nn1-2`, the growth is 71.7% with T-47D breast; 96% with BT-549 breast; 97.5% in the experiment on MDA-MB-435 melanoma; 68.5% in the experiment on SW-620 colon; 79.4% with MCF7 breast; 44% in the experiment on HCT-116 colon. Further, the growth is 100% in the experiment on HCC-2998 colon and 87.7% in the experiment with KM12 colon.

Take `Cc1ccccc1C[P+](c1ccccc1)(c1ccccc1)c1ccccc1`: the growth is 26% with T-47D breast; 29.6% in the experiment with BT-549 breast; 14.6% in the experiment on MDA-MB-435 melanoma; 22.8% in the experiment on SW-620 colon; 10.8% in the experiment with MCF7 breast; 15.7% with HCT-116 colon. Moreover, the growth in the experiment with HCC-2998 colon is 12.2%; with KM12 colon, 14.5%.

Consider `Nc1ccc(S(=O)(=O)Nc2cc(I)cc(I)c2)cc1`, for which the growth in the experiment with T-47D breast was 105%; in the experiment on BT-549 breast it was 118%; in the experiment on MDA-MB-435 melanoma it was 106%; with SW-620 colon, 119%; in the experiment on MCF7 breast it was 120%; in the experiment with HCT-116 colon, 99.5%. For the same molecule, the growth in the experiment on HCC-2998 colon is 105%; in the experiment on KM12 colon it was 111%.

For `Cc1nc(-c2ccc(Cl)cc2)ccc1NC(=O)Nc1cccc(C(F)(F)F)c1`, the growth with T-47D breast was 87.5%; in the experiment on BT-549 breast it was 98.6%; in the experiment with MDA-MB-435 melanoma it was 103%; in the experiment with SW-620 colon, 89.6%; in the experiment on MCF7 breast, 81%; with HCT-116 colon it was 74.5%. The results for the growth in the experiment with HCC-2998 colon and in the experiment on KM12 colon were 107% and 101%, respectively.

Consider `CC(=O)Oc1ccc(C(OC(C)=O)OC(C)=O)cc1`, for which the growth is 72.1% with T-47D breast; 94.2% with BT-549 breast; 104% in the experiment with MDA-MB-435 melanoma; 112% with SW-620 colon; 98.5% in the experiment with MCF7 breast; 92.8% in the experiment with HCT-116 colon. Moreover, the results for the growth in the experiment with HCC-2998 colon and in the experiment on KM12 colon were 97.2% and 98.6%, respectively.

Take `COc1ccc(-c2[nH]c3ccccc3c2/C=C(\C#N)S(=O)(=O)c2ccccc2)cc1`: the growth with T-47D breast is 66.7%; with BT-549 breast it was 80.5%; in the experiment with MDA-MB-435 melanoma it was -5.59% (active); in the experiment with SW-620 colon, 28.6%; in the experiment with MCF7 breast, 6.42% (active); in the experiment with HCT-116 colon, 11%. Moreover, the growth was -29.2% (active) in the experiment with HCC-2998 colon and 7.51% (active) with KM12 colon.

With `C=C1C(=O)O[C@H]2[C@H]1CC/C(COC(=O)c1ccccc1)=C\CC[C@@]1(C)O[C@@H]21`, the growth in the experiment on T-47D breast was -18.7% (active); in the experiment on BT-549 breast it was -13.7% (active); with MDA-MB-435 melanoma, -3.73% (active); with SW-620 colon, -55.4% (active); with MCF7 breast it was -30.7% (active); with HCT-116 colon it was -86.6% (active). Besides, the growth in the experiment with HCC-2998 colon is 83.9%; in the experiment on KM12 colon, 65.6%.

`C=C(C)[C@@H]1C/C=C(\COC(=O)[C@H](OC(C)=O)C(NC(=O)c2ccccc2)c2ccccc2)CC[C@H]2O[C@]2(C)CC/C=C(\C)CC1` (some centres not stated): the growth is 68.7% [5 µM] in the experiment on T-47D breast; 68.5% [5 µM] with BT-549 breast; 67% [5 µM] with MDA-MB-435 melanoma; 94.8% [5 µM] in the experiment on SW-620 colon; 38.2% [5 µM] with MCF7 breast; 42.7% [5 µM] in the experiment with HCT-116 colon. Besides, the growth is 75.5% [5 µM] in the experiment on HCC-2998 colon and 69.1% [5 µM] in the experiment on KM12 colon.

For `O=C(Nc1ccc(-n2ccc3c(NC(=O)c4ccccc4)ncnc32)cc1)c1ccc(Cl)c(C(F)(F)F)c1`, the growth in the experiment on T-47D breast was 30.4%; in the experiment with BT-549 breast it was 55.1%; with MDA-MB-435 melanoma, 18.2%; in the experiment on SW-620 colon, -3.54% (active); with MCF7 breast, 12.5%; with HCT-116 colon it was -32% (active). In addition, the growth in the experiment with HCC-2998 colon was 48.2%; in the experiment with KM12 colon, 11.1%.

As to `COc1ccccc1N1CCN(CCCOc2ccc(OCCCN3CCN(c4ccccc4OC)CC3)c(C(=O)c3cc(OC)c(OC)c(OC)c3)c2)CC1`, the growth with T-47D breast is 104%; with BT-549 breast, 96.3%; in the experiment with MDA-MB-435 melanoma it was 122%; in the experiment on SW-620 colon, 102%; in the experiment on MCF7 breast, 95.1%; in the experiment with HCT-116 colon it was 111%. In addition, the growth in the experiment on HCC-2998 colon is 107%; in the experiment on KM12 colon it was 113%.

Turning to `COCCNC(C(=O)c1ccccc1)c1ccccc1` (configuration not stated), the growth with T-47D breast was 92.1%; with BT-549 breast it was 97.6%; in the experiment with MDA-MB-435 melanoma it was 103%; in the experiment with SW-620 colon it was 101%; in the experiment with MCF7 breast, 95.3%; in the experiment with HCT-116 colon it was 99.9%. Also, the growth in the experiment on HCC-2998 colon is 107%; in the experiment on KM12 colon, 104%.

As for `N#CC1=C(N)Oc2c(ccc3ccccc23)C1c1cc(=O)oc2ccc(Cl)cc12` (configuration not stated), the growth was 47.7% in the experiment on T-47D breast; 49% in the experiment with BT-549 breast; -43.2% (active) in the experiment with MDA-MB-435 melanoma; 29.6% in the experiment with SW-620 colon; 19.7% in the experiment on MCF7 breast; 12.7% with HCT-116 colon. Also, the growth in the experiment on HCC-2998 colon is 36.6%; in the experiment with KM12 colon it was 21.5%.

As for `C#C[C@H](O)/C=C/CCCCCCC#C[C@H](O)CC[C@@H](O)C#CCCCCCC/C=C/[C@@H](O)C#C`, the growth in the experiment with T-47D breast was 76%; with BT-549 breast it was 93.9%; in the experiment on MDA-MB-435 melanoma, 92.5%; in the experiment on SW-620 colon, 71.9%; with MCF7 breast it was 68.5%; in the experiment with HCT-116 colon, 57.3%. Besides, the growth is 95.2% in the experiment with HCC-2998 colon and 93.2% in the experiment on KM12 colon.
